A selection: hits, their analogues and other compounds. The true share with any hit is near 1.7%.
p97 inhibitor – blocks human p97 ATPase activity | 0.42% of 220,000 active | inhibition, % at 8 µM | P55072 | recombinant p97 ATPase, Kinase-Glo ATP luminescence, 3 h; in the data active = inhibition above about 15%;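 note: 0% = DMSO vehicle and 100% = wells lacking enzyme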
LYPLA1 counter – counter-screen for PME1 inhibitors: inhibitors of human LYPLA1. 0.16% of 320,000 active. inhibition, % at 5.9 µM. recombinant LYPLA1, FP-Rh probe fluorescence polarization;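 active = inhibition above the mean of all tested compounds plus 3 SD, set per campaign, cut at about 14% in these data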;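 note: inhibitors block serine hydrolase probe labeling of LYPLA1 so polarization falls; 0% = enzyme with DMSO and 100% = wells lacking LYPLA1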
Target sequence (O75608 whole entry, looked up): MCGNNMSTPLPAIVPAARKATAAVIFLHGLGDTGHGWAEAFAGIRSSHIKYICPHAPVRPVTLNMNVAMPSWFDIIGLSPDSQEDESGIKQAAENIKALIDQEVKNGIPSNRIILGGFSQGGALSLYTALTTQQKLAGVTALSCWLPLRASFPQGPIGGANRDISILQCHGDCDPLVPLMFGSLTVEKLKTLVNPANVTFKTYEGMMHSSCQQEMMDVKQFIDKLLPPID
Hck Nef HTS – blocks Nef-activated human Hck kinase | P08631 | Recombinant Hck-YEEI plus Nef, Z-Lyte FRET kinase assay | inhibition, % at 20 µM | 0.68% of 220,000 active;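 active = Hck-Nef kinase inhibition above about 50%, limit read from the data; inactive = inhibition below that limit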;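 note: 0% = DMSO with Hck plus Nef and 100% = Hck alone without Nef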
LYPLA2 inh – LYPLA2 (human) inhibition in PME1 counter-screen; O95372; recombinant LYPLA2, FP-Rh probe fluorescence polarization; inhibition, % at 5.9 µM; 0.38% of 320,000 active; AID 2177;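 active = inhibition above the screen-wide mean plus 3 SD, limit set per campaign, cut at about 26% in these data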;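 note: 0% = LYPLA2 with DMSO and 100% = wells lacking LYPLA2 enzyme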
Target sequence (O95372 whole entry, looked up): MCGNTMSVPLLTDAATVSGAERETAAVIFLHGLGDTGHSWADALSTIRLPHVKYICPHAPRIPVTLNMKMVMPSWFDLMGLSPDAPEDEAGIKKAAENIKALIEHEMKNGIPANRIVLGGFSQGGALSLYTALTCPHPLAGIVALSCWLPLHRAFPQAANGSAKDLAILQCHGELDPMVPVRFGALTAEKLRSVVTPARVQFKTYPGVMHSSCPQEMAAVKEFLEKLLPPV
Rin1 Abl inh – human Rin1-Abl interaction inhibition; P00519+Q13671; inhibition, % at 7.35 µM; AID 588664; TR-FRET Rin1/Abl binding, biochemical; 0.4% of 360,000 active; in the data active = inhibition above about 5%, passing the limit was not always enough
PREPL inh – human PREPL enzyme inhibition; recombinant PREPL, fluorescence polarization activity-based probe; inhibition, % at 5.96 µM; 0.68% of 320,000 active; AID 2751; in the data active = inhibition above about 43%;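 note: 0% = enzyme with DMSO and 100% = wells lacking enzyme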
Rin1-Abl confirm – Rin1-Abl interaction inhibition confirmation; shares compounds with Rin1 Abl inh; inhibition, % at 7.35 µM; TR-FRET Rin1-Abl binding, purified proteins; AID 602124; 49% of 1,300 active
GFP quench – quenches GFP fluorescence, counter-screen for Rin1-Abl inhibitors. shares compounds with Rin1 Abl inh. inhibitors/quenchers counterscreen. inhibition, % at 6.75 µM. 8.5% of 1,300 active;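 note: ABL1-eGFP fusion protein alone without its partner RIN1-SBP; 0% = protein with vehicle and 100% = wells lacking protein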
GFP quench DR – counter-screen for Rin1-Abl inhibitors: GFP quenchers, dose response; 230 tested, under 10 active; IC50, µM; AID 602182; shares compounds with Rin1 Abl inh; GFP fluorescence interference/quenching counterscreen; call rule not given here;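 note: ABL1-eGFP fusion protein alone without its RIN1 binding partner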
* = called active by the depositor. Cut-off read from the data, not from the text of the source, unless noted: active = inhibition above about 6.5%; inactive = the rest.

For O=C1[C@@H](Oc2ccccc2)[C@@H](c2ccccc2)N1c1cccnc1 the results were Rin1 Abl inh 13*, Rin1-Abl confirm 10* and GFP quench -1.
CCOC(=O)c1ccc2ncc(C(=O)OCC)c(NCCN(C)C)c2c1 was read as p97 inhibitor -7, LYPLA1 counter -4, Hck Nef HTS 25, LYPLA2 inh 1, Rin1 Abl inh 7.9*, PREPL inh -3, Rin1-Abl confirm -1 and GFP quench 1.
For CCCCC(=O)c1ccc(O)cc1 the results were p97 inhibitor 2, LYPLA1 counter 0, Hck Nef HTS 2, LYPLA2 inh 5, Rin1 Abl inh 4 and PREPL inh 7.
Screening C#CCOCCOCCOCCNc1nc(N2CCN(C(=O)[C@H]([C@@H](C)CC)n3cc([C@@H](N)CC(C)C)nn3)CC2)nc(N2CCN(C(=O)[C@H](Cc3cc4ccccc4[nH]3)n3cc([C@@H](N)C(C)CC)nn3)CC2)n1 (stereo not given in full) returned Hck Nef HTS 22.
`CNS(=O)(=O)c1cn(CC(=O)NCc2ccc(F)cc2)cc1S(=O)(=O)NC` gave LYPLA1 counter 2, LYPLA2 inh -2, Rin1 Abl inh 0 and PREPL inh 2.
For O=C1OC(NCc2cccnc2)(c2ccc(Cl)cc2)c2ccccc21 (stereo not given) the results were p97 inhibitor 5, LYPLA1 counter 5, Hck Nef HTS 22, LYPLA2 inh 12, Rin1 Abl inh 12*, PREPL inh 4, Rin1-Abl confirm 7.4* and GFP quench -2.
`COC(=O)c1ccc(COC(=O)C2CCN(S(=O)(=O)c3ccc(C)c(C)c3)CC2)o1` gave LYPLA1 counter 2, LYPLA2 inh 8, Rin1 Abl inh 16*, PREPL inh 16, Rin1-Abl confirm 31*, GFP quench -2 and GFP quench DR >68.
Screening CCOCCCNC(=O)c1cn(CC)c2ccc(S(=O)(=O)N3CCC(C)CC3)cc2c1=O returned LYPLA1 counter 5, LYPLA2 inh 4, Rin1 Abl inh 5 and PREPL inh -5.
`CC(C)(C)NC(=O)c1ccc(NC(=O)c2ccccc2-c2ccccc2C(=O)O)cc1` gave LYPLA1 counter -2, LYPLA2 inh 0, Rin1 Abl inh 6.5*, PREPL inh -3, Rin1-Abl confirm 0 and GFP quench 1.
CCN(CC(=O)Nc1c(F)cccc1F)C(=O)c1cccc(-n2cnnn2)c1 was read as Rin1 Abl inh 0.
CC(C)n1c(=N)c(C(=O)NCCc2ccccc2)cc2c(=O)n3ccccc3nc21 was read as p97 inhibitor -2, LYPLA1 counter 1, Hck Nef HTS 138*, LYPLA2 inh -1, Rin1 Abl inh -3 and PREPL inh 40.
`CCOC(=O)c1c(C)c(C(=O)NCc2ccc3c(c2)OCO3)c(C)n1CC` gave p97 inhibitor 0, LYPLA1 counter 0, Hck Nef HTS 4, LYPLA2 inh 2, Rin1 Abl inh -1 and PREPL inh 1.
COc1ccc(NC(=O)Cn2cc(C#N)c3ccccc32)cc1 was read as p97 inhibitor 0, LYPLA1 counter -3, Hck Nef HTS 23, LYPLA2 inh 2, Rin1 Abl inh -1 and PREPL inh 0.
`O=C(c1cccc(NS(=O)(=O)c2cccc(F)c2)c1)N1CCCC1` gave Rin1 Abl inh -3.
`COC(=O)c1ccc(CSc2nnc(-c3ccccc3)n2C)o1` gave p97 inhibitor 4, LYPLA1 counter -1, Hck Nef HTS 15, LYPLA2 inh -7, Rin1 Abl inh 23*, PREPL inh 1, Rin1-Abl confirm 32*, GFP quench 0 and GFP quench DR >68.
O=S(=O)(c1cccc(-n2cnnn2)c1)N1CCOCC1 was read as p97 inhibitor 1, LYPLA1 counter -2, Hck Nef HTS -1, LYPLA2 inh 1, Rin1 Abl inh 8.9*, PREPL inh 11, Rin1-Abl confirm 0 and GFP quench -3.
`C[C@@H]1CCCCO[C@@H](CN(C)C(=O)Cc2ccccc2)[C@@H](C)CN([C@H](C)CO)C(=O)c2cc(NC(=O)C3CCCCC3)ccc2O1` gave Rin1 Abl inh 2.
Screening CC1(c2nnc(-c3ccncc3)o2)CC(c2ccc(Cl)cc2)=NO1 (stereo not given) returned LYPLA1 counter 3, LYPLA2 inh 6, Rin1 Abl inh 17*, PREPL inh -12, Rin1-Abl confirm 23* and GFP quench -2.
For COc1cccc(-c2ccc3ncnc(NCc4cccs4)c3c2)c1 the results were LYPLA1 counter -14, LYPLA2 inh -20, Rin1 Abl inh -1 and PREPL inh 14.
Screening CC[n+]1c(C)n(C)c2cc(S(=O)(=O)N(C)C)ccc21 returned p97 inhibitor 2, LYPLA1 counter -1, Hck Nef HTS 15, LYPLA2 inh -7, Rin1 Abl inh 8.9*, PREPL inh 15, Rin1-Abl confirm -1 and GFP quench -3.
`CN(C)c1ccc(-c2[nH][nH]c(=O)c2NC(=O)c2ccccn2)cc1` gave Rin1 Abl inh 34*, Rin1-Abl confirm 11* and GFP quench 0.
COCCCn1c(SCC(=O)Nc2ccc(C(C)=O)cc2)nc2ccccc2c1=O was read as p97 inhibitor 3, LYPLA1 counter 0, Hck Nef HTS 2, LYPLA2 inh -2, Rin1 Abl inh 10*, PREPL inh -17, Rin1-Abl confirm 7.4* and GFP quench 1.
For CC(C)(C)OC(=O)NCCCCCNC(=O)c1nc[nH]c1C(=O)NCCCCCNC(=O)OC(C)(C)C the results were Rin1 Abl inh 4 and PREPL inh 20.
For CCCc1cc(C(=O)OCC(=O)NCCc2ccccc2)sc1C the results were Rin1 Abl inh -4.
COc1cc(C#Cc2c(-c3cncn3C)n(C)c3ccc(-c4cnc(N5CCOCC5)nc4)cc23)cc(OC)c1 was read as Rin1 Abl inh 2 and PREPL inh 33.
N#Cc1nc(Nc2cccc(Cl)c2)c2ncn(C3CCCC3)c2n1 was read as LYPLA1 counter -11, LYPLA2 inh -12, Rin1 Abl inh 3 and PREPL inh 4.
For Cc1c(C(=O)O)c(O)cc2c1C(=O)c1c(O)c([C@@H]3O[C@H](CO)[C@@H](O)[C@H](O)[C@H]3O)c(O)c(O)c1C2=O the results were Rin1 Abl inh 21*, PREPL inh 4, Rin1-Abl confirm 27* and GFP quench 5.
